Here are results for 71 sequences from the supplement of paper PMC10338343.

± gives the standard deviation. Over roughly 6,200 sequences, “pre-steady-state target cleavage rate” has its median near 0.29; the highest 2% begin near 2. Shown is part of a subset that was picked to be rich in the highest values.

This experiment relates to MIWI (PIWIL1) piRISC loaded with piRNA #1 (30 nt). The experiment is described as follows: pre-steady-state target cleavage rate (min^-1); MIWI and MILI are mouse PIWI proteins and EfPiwi is from a freshwater sponge; tags in brackets are library labels; higher = faster piRNA-guided slicing of the target. Particulars: guide: piRNA #1 5'p-UGAGGUAGUAGGUUGUAUAGUAUCCAGAGG; auxiliary factor: 500 nM mouse GTSF1. Here is the method:
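Cleave-'n-Seq: a library of target RNAs (target site embedded in constant flanks, ACAGCATTCCGCGTTAGTGATATCCG... 5' flank; DNA-blocked outside the site) at 0.1 nM was incubated with 1 nM active mouse MILI or MIWI piRISC (synthetic 5'-monophosphorylated piRNA guide) with or without 500 nM mouse GTSF1 at 33 °C for 1 min to 16 h. Uncleaved targets were sequenced and normalised to non-target controls, and the pooled three trials were fitted to a burst-and-steady-state model to give the pre-steady-state cleavage rate (min^-1; k3 is constrained to at most 1e-4). Sequence is the target site only; target names encode pairing extent (gX:gY) and contiguous / 1-mismatch / 2-mismatch / bulge geometry. Fits with R² ≤ 0 are excluded.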
As to GGUCUGGAUACUAUACUACCUACAACCUCA, the “pre-steady-state target cleavage rate” value was 0.456 ± 0.054.
To GGAGACCUAUGAAUACUAGCUACUACCUCA belongs under 0.0001; to GGUCUGGAAACUAUUCAACCUACUACCUCA, 1.58 ± 0.096.
As to CCUCUGCAUACAAUACAACCUACUACCUCA, the “pre-steady-state target cleavage rate” value was determined as 2.02 ± 0.12.
The same measure for GCUCUGGAUACUAUACAACCUCCUACCUCA: 1.2 ± 0.052; for GCUCUGGAUACUAUACUAACCUACUACCUCA: 0.00667 ± 0.0041; for CCUCUGGAUACUAAACAACCUACUACCUCA: 1.86 ± 0.12.
To GCUCUGGAUACUAUCCAACCUACUACCUCA belongs 2.05 ± 0.14.
To GCUCUGGUUUCUAUACAACCUACUACCUCA belongs 2 ± 0.12; to GGAGUGGUUUCUAUACAACCUACUACCUCA, 1.32 ± 0.081; to GGAGUGGAUACUAUACAAGCUACUUCCUCA, 0.374 ± 0.031.
For the sequence GGUCUGGAUAAUAUACAACCUACUACCUCA, the “pre-steady-state target cleavage rate” value worked out at 1.88 ± 0.12.
The same measure for GCUCCGGAUACUAUACAACCUACUACCUCA: 1.81 ± 0.12.
To GGUCAGGAUACAAUACAACCUACUACCUCA belongs 1.69 ± 0.1; to GGAGACCUUACUAUACAACCUACUACCCCA, 0.956 ± 0.086.
The same measure for CCACUGGUUACUAUACAACCUACUACCUCA: 2.28 ± 0.14.
As for GGUCUGGAAACUAUACAACCAACUACCUCA, the “pre-steady-state target cleavage rate” value turned out to be 0.138 ± 0.015.
Turning to GCUCUCGGAUACUAUACAACCUACUACCUCA, the “pre-steady-state target cleavage rate” value turned out to be 1.76 ± 0.088.
The same measure for CCUGUGCAUACUAUACAACCUACUACCUCA: 2.3 ± 0.15; for GGAGACGAUACAAUUCAACCUACUACCUCA: 0.664 ± 0.073.
Regarding CUUCUGGAUACUAUACAACCUACUACCUCA, the “pre-steady-state target cleavage rate” value amounted to 1.99 ± 0.11.
Take GGAGACCUAUCUAUACAACCUACUAGCUCA: the “pre-steady-state target cleavage rate” value was 0.517 ± 0.046.
To CCCCUGGAUACUAUACAACCUACUACCUCA belongs 2.45 ± 0.15; to CCUGACGAUACUAUACAACCUACUACCUCA, 2.06 ± 0.12.
To GGUCUGAGAUACUAUACAACCUACUACCUCA belongs 1.89 ± 0.11; to GGUCUCGAUACUAUACAACCUACUACCUCA, 1.83 ± 0.12; to CCUCUGGAUACUAUACAGACCUACUACCUCA, 0.0114 ± 0.0052.
As for GGAGACCUAUCUAUACAACCUACUACCUUA, the “pre-steady-state target cleavage rate” value is 0.905 ± 0.069.
For the sequence GCUCUGGAUAUUAUACAACCUACUACCUCA, the “pre-steady-state target cleavage rate” value turned out to be 2.06 ± 0.11.
To GCUCUCGAUACUAUACAACCUACUACGUCA belongs 1.24 ± 0.079.
With GGAGAGAGAUACUAUACAACCUACUACCUCA, the “pre-steady-state target cleavage rate” value worked out at 2.02 ± 0.12.
To CCUCUUGAUACUAUACAACCUACUACCUCA belongs 2.33 ± 0.14; to GGUCUGGCUACUAUACAACCUACUACCUCA, 1.99 ± 0.11; to GGACUGGAUACUAUACAAGGUACUACCUCA, 0.331 ± 0.036.
The same measure for CCUCUGGAUACUAUACAACCUACUACUCA: 1.76 ± 0.15; for GGUCUCCAUACUAUACAACCUACUACCUCA: 1.79 ± 0.1; for GGAGUAGAUACUAUACAACCUACUACCUCA: 1.55 ± 0.074.
Consider CCUCUGGAUACUUACAACCUACUACCUCA, for which the “pre-steady-state target cleavage rate” value was found to be 1.3 ± 0.12.
To GGACUGGAAACUAUAGAACCUACUACCUCA belongs 1.13 ± 0.08; to GCUCUCGAUACUAUUCAACCUACUACCUCA, 1.86 ± 0.11.
GGAGAGGAUACUAUACAACCUACCUACCUCA: the “pre-steady-state target cleavage rate” value is 1.05 ± 0.059.
To CCUCUGGAUAGUAUACAACGUACUACCUCA belongs 0.0367 ± 0.011; to GGAGACCUAACUAUACAACGUACUACCACA, 0.165 ± 0.031; to GGAGAGGAUACUAUAGCAACCUACUACCUCA, 0.61 ± 0.07.
To GGAGUGGUUACUAUACAACCUAGUACCUCA belongs 0.371 ± 0.05.
The same measure for GGACUGGCAUACUAUACAACCUACUACCUCA: 1.68 ± 0.12.
As to GGUCUGGAUAGUAUACAACGUACUACCUCA, the “pre-steady-state target cleavage rate” value was 0.319 ± 0.047.
To GGAGUCGAUACUAUACAACCUACUACCUCA belongs 1.47 ± 0.091.
To GCUCAGGAUACAAUACAACCUACUACCUCA belongs 1.9 ± 0.12; to GGAGACCUUACAAUACAAGCUACUACCUCA, 0.258 ± 0.035.
To GGAGUGCAUACUAUACAACCUACUACCUGA belongs 0.513 ± 0.077; to GCUCUGAGAUACUAUACAACCUACUACCUCA, 2.07 ± 0.12.
As to GCUCUGGAUACUAUACUACCUACAACCUCA, the “pre-steady-state target cleavage rate” value is 0.938 ± 0.086.
Consider CCUCUCGAUACUAUACAACCUACUACCACA, for which the “pre-steady-state target cleavage rate” value stood at 2.21 ± 0.12.
The same measure for GGAGACCAUACUAUACAACCUACUACCAUCA: 1.35 ± 0.087.
To CGUCUGGAUACUAUACAACCUACUACCUGA belongs 0.517 ± 0.044; to CCUCUCCAUACUAUACAACCUACUACCUCA, 2.04 ± 0.12.
The same measure for GGAGACCUUACUAUUCAACCUACUACGUCA: 0.678 ± 0.064; for GGAGACCUAUCUAUACAACCUUCUACCACA: 0.136 ± 0.015; for GGUCUGGAUACAAUACUACCUACUACCUCA: 1.09 ± 0.092.
As to CCUCUGGAUACUAUUCAACCUAGUACCUCA, the “pre-steady-state target cleavage rate” value came out at 0.085 ± 0.021.
To GGAGACCUUACUGUACAACCUACUACCUCA belongs 0.655 ± 0.077; to GCUCAGGAUUCUAUACAACCUACUACCUCA, 1.87 ± 0.092.
GGUCUGGCAUACUAUACAACCUACUACCUCA: the “pre-steady-state target cleavage rate” value is 1.86 ± 0.12.
Take GGUCACGAUACUAUACAACCUACUACCUCA: the “pre-steady-state target cleavage rate” value is 1.89 ± 0.12.
The same measure for GGUCUGGUUACUAUACAACCUACUACCUCA: 1.87 ± 0.11; for GCUCUGCAUACUAUACAACCUACUACCUCA: 1.96 ± 0.11.
Regarding GGUCUGGAUUCUAUAGAACCUACUACCUCA, the “pre-steady-state target cleavage rate” value is 0.979 ± 0.064.
The same measure for GGAGACCUUACUAUACAACCUACCACCUCA: 0.847 ± 0.06; for CCACUCGAUACUAUACAACCUACUACCUCA: 2.13 ± 0.14; for CCUUUGGAUACUAUACAACCUACUACCUCA: 2.3 ± 0.12.
